Calls of active or inactive are those of the source. How the source made its calls: active means hit-call score of the fitted dose curve at least 0.9, where 1 is the maximum; inactive means score below 0.9.
Read-out: Hypoxia-inducible factor 1-alpha (Homo sapiens) (UniProt Q16665)
Assay: LTEA_HepaRG_HIF1A: Life Technologies and Expression Analysis (LTEA) Assay for Hypoxia-inducible factor 1 (HIF1A) Trancription factor using HepaRG (AID 2283503);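 further: HIF1A transcript by TaqMan qRT-PCR normalized to ACTB GAPDH and POLR2A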
Details: mRNA level, 48 h; actives raise or lower the signal
Protocol: LTEA_HepaRG is a cell based, multiplexed-readout assay that uses HepaRG, a human liver cell line, with measurements taken at 48 hours after chemical dosing on a 96-well plate.LTEA_HepaRG_HIF1A is one of 102 assay component(s) measured in the LTEA HepaRG cell culture assay. It is a marker of Cell proliferation, survival, death.Data from the assay component LTEA_HepaRG_HIF1A was analyzed into 1 endpoint. This assay endpoint, LTEA_HepaRG_HIF1A, was analyzed with bidirectional fitting relative to DMSO as the negative control and baseline of activity. Using a type of inducible reporter, measures of mRNA induction for gain or loss-of-signal activity can be used to understand regulation of transcription factor activity. To generalize the intended target to other relatable targets, this assay endpoint is annotated to the dna binding intended target family, where the subfamily is basic helix-loop-helix protein.
A total of 1060 chemcials from the ToxCast library were tested in eight-point concentration-response experiments. Cell culture and cytotoxicity assays were conducted at Thermo Fisher Scientific's Custom Services facility (Madison, WI). A single lot of human HepaRG cells (Thermo Fisher Scientific, Frederick, MD) was used for the cell culture experiments. 96-well format collagen type I coated plates of human HepaRG cells were prepared using established methods. Briefly, cryopreserved HepaRG cells were thawed, plated at a density of approximately 100,000 cells/well in HepaRG Thaw, Plate, and General Purpose media (HPRG770, Thermo Fisher Scientific), and incubated for 48 hours. 0.5% DMSO was selected as vehicle control to balance the requisite need of DMSO in HepaRG cultures to maintain differentiation (for example, baseline metabolism, proportions of hepatocytes vs. cholangiocytes), while enabling further hepatic receptor pathway activation (for example, PXR and CAR) in response to chemical exposure. 48 hours after plating, the culture medium was replaced with HepaRG Serum-Free Incudtion Media. Cells were exposed to each test chemical in duplicate and maintained in CO2 incubators for another 48 hours. Chemical plates were thawed to room temperature and 200x concentrations of treatment groups were prepared. 8-point conentration-reponse curves were made with the highest exposure at 100 uM, followed by half-log dilutions, all in 0.5% DMSO. Each test plate contained variouse controls, induction positive controls (1mM phenobarbital), cytotoxicity positive controls ([…] aflatoxin B1), vehicle controls (0.5% DMSO), and total lysis controls (0.5% DMSO). Cell morphology images were taken using an Essen IncuCyte FLR automated microscope, with six 96-well plates imaged in about 24 minutes. Images were captured and exported and JPEG files. Spent culture media was transfered to black-well plates for the LDH assay, and remaining media was sorted at -80 C for later use. Cells were treated with RLT buffer and frozen until shipped for gene expression analysis. Total RNA was isolated from the cell suspension in 75 uL of Buffer RLT (Qiagen, Germantown, MD 20874) by Quintiles/Expression Analysis (Durham, NC) using a custom isolation procedure. Total RNA from each plate well was transferred to a preamplification plate. Fluidigm's 96.96 Dynamic ArrayTM (Fluidigm, Amsterdam, the Netherlands) technology was used for gene expression analyses by quantitative reverse transcription polymerase chain reaction (qRT-PCR, performed by Quintiles/Expression Analysis, Durham, NC)89. Standard TaqManTM Assays (Applied Biosystems/ThermoFisher Scientific, Foster City, CA) were used to assess the expression of 93 genes selected based on their selectivity and sensitivity to important hepatic receptors known to be modulated by environmental chemicals; importance in human hepatocyte functionality; and hepatotoxicity. […]

Chain of Hypoxia-inducible factor 1-alpha (Homo sapiens) (Q16665 whole entry, looked up): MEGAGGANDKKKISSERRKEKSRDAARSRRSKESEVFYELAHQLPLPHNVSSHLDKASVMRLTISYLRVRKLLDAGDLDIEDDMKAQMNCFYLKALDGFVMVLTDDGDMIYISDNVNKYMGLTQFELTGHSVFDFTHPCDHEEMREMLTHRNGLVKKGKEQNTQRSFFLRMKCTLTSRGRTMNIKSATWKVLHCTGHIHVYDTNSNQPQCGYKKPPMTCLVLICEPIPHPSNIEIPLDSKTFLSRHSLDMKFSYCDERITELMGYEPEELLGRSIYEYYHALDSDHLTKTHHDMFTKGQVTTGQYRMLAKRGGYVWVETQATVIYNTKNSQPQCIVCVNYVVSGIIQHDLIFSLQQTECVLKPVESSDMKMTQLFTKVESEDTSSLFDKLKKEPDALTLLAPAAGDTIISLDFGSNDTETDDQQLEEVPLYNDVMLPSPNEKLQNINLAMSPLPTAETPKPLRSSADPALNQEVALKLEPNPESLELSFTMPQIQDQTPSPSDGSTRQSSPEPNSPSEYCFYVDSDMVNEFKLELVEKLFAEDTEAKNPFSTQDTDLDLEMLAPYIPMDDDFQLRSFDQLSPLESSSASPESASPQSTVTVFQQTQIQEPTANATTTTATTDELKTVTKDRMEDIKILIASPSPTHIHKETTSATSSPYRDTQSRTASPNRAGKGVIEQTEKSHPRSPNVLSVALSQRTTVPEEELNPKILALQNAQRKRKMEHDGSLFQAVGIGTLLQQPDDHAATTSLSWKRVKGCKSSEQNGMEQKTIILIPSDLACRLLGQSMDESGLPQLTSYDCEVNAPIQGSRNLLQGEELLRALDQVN

Row | SMILES | outcome | AC50
1 | COC(=O)NS(=O)(=O)c1ccc(N)cc1 | inactive | –
2 | CSC(=O)c1c(C(F)F)nc(C(F)(F)F)c(C(=O)SC)c1CC(C)C | inactive | –
3 | Cc1cnc(C2=NC(C)(C(C)C)C(=O)N2)c(C(=O)O)c1 (stereo not given) | inactive | –
4 | Clc1cccc(C(Cl)(Cl)Cl)n1 | inactive | –
5 | Cc1ccc(N=CN(C)C=Nc2ccc(C)cc2C)c(C)c1 | inactive | –
6 | CS(=O)(=O)c1cc(C(F)(F)F)ccc1C(=O)c1cnoc1C1CC1 | inactive | –
7 | N#Cc1c[nH]cc1-c1cccc2c1OC(F)(F)O2 | – | 83.4 µM (active)
8 | CCSC(=O)N1CCCCCC1 | inactive | –
9 | O=c1n(Cl)c(=O)n(Cl)c(=O)n1Cl | inactive | –
10 | CCCCC(O)(Cn1cncn1)c1ccc(Cl)cc1Cl (stereo not given) | – | 80.6 µM (active)
11 | Cc1nc(N(C)C)nc(OC(=O)N(C)C)c1C | inactive | –
12 | CCOc1cc(C(C)(C)C)ccc1C1COC(c2c(F)cccc2F)=N1 (stereo not given) | inactive | –
13 | Clc1nc(Cl)nc(Nc2ccccc2Cl)n1 | inactive | –
14 | COC(=O)NC(=S)Nc1ccccc1NC(=S)NC(=O)OC | inactive | –
15 | N#CN=C1SCCN1Cc1ccc(Cl)nc1 | inactive | –
16 | CCOc1nc(C(Cl)(Cl)Cl)ns1 | inactive | –
17 | CCOP(=S)(OCC)Oc1nc(Cl)n(C(C)C)n1 | inactive | –
18 | CC1(C)CON(Cc2ccccc2Cl)C1=O | inactive | –
19 | CCOP(=O)(OCC)Oc1nc(Cl)c(Cl)cc1Cl | – | 49.8 µM (active)
20 | CC(C)N1C(=O)c2ccccc2NS1(=O)=O | inactive | –

Row | SMILES | outcome | AC50
21 | COc1cc(OC)nc(NC(=O)NS(=O)(=O)c2ncccc2OCC(F)(F)F)n1 | inactive | –
22 | CCCCC(C#N)(Cn1cncn1)c1ccc(Cl)cc1 (stereo not given) | inactive | –
23 | CS(=O)(=O)c1ccc(C(=O)C2C(=O)CCCC2=O)c([N+](=O)[O-])c1 | inactive | –
24 | CC(C)N1C(=O)N(c2ccccc2)CSC1=NC(C)(C)C | inactive | –
25 | CC1(C)C(C=C(Cl)Cl)C1C(=O)OC(C#N)c1cccc(Oc2ccccc2)c1 (stereo not given) | inactive | –
26 | COCC(=O)N(c1c(C)cccc1C)C(C)C(=O)OC (stereo not given) | inactive | –
27 | CCCC(=NOCC)C1=C(O)CC(CC(C)SCC)CC1=O (stereo not given) | inactive | –
28 | C=C(C)CN(CC)c1c([N+](=O)[O-])cc(C(F)(F)F)cc1[N+](=O)[O-] | inactive | –
29 | Nc1cnn(-c2ccccc2)c(=O)c1Cl | inactive | –
30 | CC(C)Oc1cccc(NC(=O)c2ccccc2C(F)(F)F)c1 | inactive | –
31 | COc1ccc(-c2ccccc2)cc1NNC(=O)OC(C)C | inactive | –
32 | CC(C)(C)C(=O)C(Oc1ccc(Cl)cc1)n1cncn1 (stereo not given) | inactive | –
33 | CCN(CC)c1nc(C)cc(OP(=S)(OC)OC)n1 | inactive | –
34 | CCNC(=O)NC(=O)C(C#N)=NOC | inactive | –
35 | COC(=O)N(C(=O)N1CO[C@@]2(C(=O)OC)Cc3cc(Cl)ccc3C2=N1)c1ccc(OC(F)(F)F)cc1 | inactive | –
36 | CC(C)NC(=O)N1CC(=O)N(c2cc(Cl)cc(Cl)c2)C1=O | inactive | –
37 | CC(C)=CC1C(C(=O)OCc2coc(Cc3ccccc3)c2)C1(C)C (stereo not given) | inactive | –
38 | CCNP(=S)(OC)O/C(C)=C/C(=O)OC(C)C (stereo not given) | inactive | –
39 | OC(c1ccc(Cl)cc1)(c1ccc(Cl)cc1)C(Cl)(Cl)Cl | inactive | –
40 | O=C1C2CC=CCC2C(=O)N1SC(Cl)(Cl)Cl (stereo not given) | inactive | –
